PubChem BioAssay (Tox21)
Values joined by “and” are separate entries in the source; they are usually repeats but may differ in a detail not shown here. Equal values may be shown once. Results filed as inconclusive are left out. Active and inactive are the calls of the source. Unless noted, calls come from the whole dose curve; as a rule, active = well fitted curve in the direction sought with a large enough effect in the repeat runs; inconclusive = weak or mixed curves; inactive = no such curve, though single readings can be large; an effect the other way counts as inactive or inconclusive.

Key:
[1] = qHTS assay to identify small molecule antagonists of the androgen receptor (AR) signaling pathway using the MDA cell line in the presence of 0.5 nM R1881 - cell viability counter screen (AID 1259242); note: nearly all actives have a fitted effect of over 45% in size; note: potency is the fitted concentration of half-maximal effect
Summary of the method: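 Live-cell protease activity was measured by CellTiter-Fluor fluorescence after 30 min. Before that, MDA-kb2 MMTV-luciferase cells had 16 hr at 37C without CO2, exposed to test compounds and 0.5 nM R1881 final.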

[2] = biological target: Androgen receptor (Homo sapiens) (UniProt P10275); assay: qHTS assay to identify small molecule antagonists of the androgen receptor (AR) signaling pathway using the MDA cell line in the presence of 0.5 nM R1881 (AID 1259243); note: nearly all actives have a fitted effect of over 50% in size; note: potency is the fitted concentration of half-maximal effect
Summary of the method: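 Luminescent reporter readout (ONE-Glo, 30 min, room temperature) after 16 hr co-treatment of MDA-kb2 cells with test compounds and 0.5 nM R1881 final, at 37C without CO2. The MMTV-driven luciferase responds to both AR and GR.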

[3] = qHTS assay to identify small molecule HDAC inhibitors (AID 1259364); note: top concentration of the series differs between compounds; % is set by controls: 0 for no effect and ±100 for the full control effect; nearly all actives have a fitted effect of over 45% in size
Summary of the method: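 Luminescence read after 30 min room-temperature HDAC-Glo incubation measures cellular class I/II HDAC activity. Compounds were applied for 2 hr at 37 C to HCT-116 wild-type cells seeded the day before.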

[4] = qHTS assay to identify small molecule HDAC inhibitors - cell viability counter screen (AID 1259365); note: series mostly up to about 92 µM; % is set by controls: 0 for no effect and ±100 for the full control effect; nearly all actives have a fitted effect of over 50% in size
Summary of the method: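 After overnight seeding at 1,500 cells per well, wild-type HCT-116 cultures took up compounds in DMSO for 2hr at 37 C. Viable cell content came from luminescence with CellTiter-Glo.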

[5] = qHTS assay to identify small molecule agonists of the sonic hedgehog signaling (Shh) pathway - cell viability counter screen (AID 1259366); note: nearly all actives have a fitted effect of over 50% in size; note: potency is the fitted concentration of half-maximal effect
Summary of the method: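 Same-well cytotoxicity read. Gli1-Luc reporter 3T3 cells; compounds 24hr, 37C/5% CO2; CellTiter-Fluor fluorescence.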

[6] = qHTS assay to identify small molecule antagonists of the sonic hedgehog signaling (Shh) pathway - cell viability counter screen (AID 1259367); note: nearly all actives have a fitted effect of over 55% in size; note: potency is the fitted concentration of half-maximal effect
Summary of the method: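 Viability was read by CellTiter-Fluor fluorescence in the same wells, reagent added 23 hr into compound treatment and incubated 1 hr at 37C. The 3T3 Gli1-Luc reporter cells (2,000/well) received conditioned medium after compound and ran 24 hr.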

[7] = qHTS assay to identify small molecule agonists of the sonic hedgehog signaling (Shh) pathway (AID 1259368; calls by dose curve;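 note: NIH/3T3-derived 3T3Gli1-Luc cells carrying a stable Gli1-driven firefly luciferase reporter; series mostly up to about 92 µM; % is set by controls: 0 for no effect and ±100 for the full control effect; nearly all actives have a fitted effect of over 15% in size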)
Summary of the method: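 Luminescence was read after 30 min at room temperature with luciferase reagent. Before that, 3T3Gli1-Luc cells (NIH/3T3 clone, stable Gli1-Luc reporter; 2,000/well) were exposed to compounds for 24 hr at 37C, 5% CO2, compounds being added 4 hr post-plating.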

[8] = qHTS assay to identify small molecule antagonists of the sonic hedgehog signaling (Shh) pathway (AID 1259369; calls by dose curve; note: nearly all actives have a fitted effect of over 45% in size; note: potency is the fitted concentration of half-maximal effect; for activity change, negative = inhibition: % is set by controls: 0 for no effect and ±100 for the full control effect)
Summary of the method: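 Antagonist mode: compound added to 3T3 Gli1-Luc cells followed by conditioned-medium stimulation, 24 h at 37 C, 5% CO2. Inhibition taken as loss of Gli1-driven luciferase luminescence.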

[9] = qHTS assay to identify small molecule agonists of the estrogen receptor beta (ER-beta) signaling pathway - cell viability counter screen (AID 1259380); note: potency is the fitted concentration of half-maximal effect; nearly all actives have a fitted effect of over 30% in size
Summary of the method: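 Cell viability counter screen: CellTiter-Glo luminescence (30 min, room temperature) measured in the same wells as the beta-lactamase readout, after 16 hr compound exposure at 37C of ER-beta-bla HEK293T cells in 2% charcoal-stripped FBS medium.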

[10] = qHTS assay to identify small molecule antagonists of the estrogen receptor beta (ER-beta) signaling pathway - cell viability counter screen (AID 1259382); note: nearly all actives have a fitted effect of over 55% in size; note: potency is the fitted concentration of half-maximal effect
Summary of the method: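 Cytotoxicity was measured in the same wells by CellTiter-Glo luminescence after 30 min at room temperature. Cells were ER-beta-bla HEK293T in charcoal-stripped serum, given compound together with 1 nM E2 and incubated 16 h at 37C.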

[11] = qHTS assay to identify small molecule agonists or antagonists of the thyroid stimulating hormone receptor (TSHR) signaling pathway - wild type cell line counter screen (AID 1259384; calls by dose curve; note: % is set by controls: 0 for no effect and ±100 for the full control effect)
Summary of the method: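 Counter screen in untransfected Hek293: compounds (15-point titration, triplicate) plus phosphodiesterase inhibitor Ro20-1724 added after 18 h plating; 30 min RT. Intracellular cAMP via competitive d2/cryptate immunoassay, 1 h incubation.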

[12] = biological target: Estrogen receptor beta (Homo sapiens) (UniProt Q92731); assay: qHTS assay to identify small molecule antagonists of the estrogen receptor beta (ER-beta) signaling pathway (AID 1259378; active = well fitted inhibition curve with a large enough effect in the signal ratio in the repeat runs, not every such curve was filed as active; the % refers to the signal ratio; note: potency is the fitted concentration of half-maximal effect)
Summary of the method: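 Antagonist mode: compounds added to beta-lactamase reporter HEK293T ER-beta-UAS cells stimulated with E2 (1nM final), 16 hr at 37C. LiveBLAzer B/G FRET substrate, 2 hours room temperature, fluorescence read-out.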

[13] = qHTS assay to identify small molecule agonists of the androgen receptor (AR) signaling pathway in the presence of an antagonist - cell viability counter screen (AID 1259379); note: nearly all actives have a fitted effect of over 25% in size; note: potency is the fitted concentration of half-maximal effect
Summary of the method: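 Cytotoxicity counter-screen run in the same wells as the nilutamide-challenged (3.0 µM final) AR agonist assay in MDA-kb2 cells. Compounds tested at 15 concentrations for 16 h, 37 °C without CO2; CellTiter-Fluor fluorescence read.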

[14] = biological target: Estrogen receptor (Homo sapiens) (UniProt P03372); assay: qHTS assay to identify small molecule antagonists of the estrogen receptor alpha (ER-alpha) signaling pathway using the BG1 cell line in the presence of 0.1 nM 17-beta-estradiol (AID 1259244); note: nearly all actives have a fitted effect of over 50% in size; note: potency is the fitted concentration of half-maximal effect
Summary of the method: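 Luciferase luminescence (ONE-Glo, 30 min at room temperature) was read after 22 hr at 37C exposure to compounds plus 17beta-estradiol at 0.1 nM final. Cells were VM7Luc4E2 with endogenous ER-alpha and an ERE-driven luciferase, pre-cultured 5 days in hormone-depleted medium.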

[15] = qHTS assay to identify small molecule phospholipidosis (PLD) inducers (AID 1259344; active = well fitted curve in the direction sought with a large enough effect; an effect the other way counts as inactive or inconclusive; note: % is set by controls: 0 for no effect and ±100 for the full control effect)
Summary of the method: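 Phospholipid accumulation was scored by imaging: fixed, Hoechst-counterstained HepG2 cells stained with LipidTOX Red after 24 h compound exposure at 37 C. Read-outs were pit count and pit intensity per well or per cell, with amiodarone and DMSO controls.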

[16] = biological target: Estrogen receptor (Homo sapiens) (UniProt P03372); assay: qHTS assay to identify small molecule agonists of the estrogen receptor alpha (ER-alpha) signaling pathway in the presence of an antagonist (AID 1259383; calls by dose curve; note: top concentration of the series differs between compounds; % is set by controls: 0 for no effect and ±100 for the full control effect; nearly all actives have a fitted effect of over 15% in size)
Summary of the method: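 Agonist-mode confirmation run in the presence of 10.0nM (final) ICI-182,780 antagonist. The reporter was ERE-driven luciferase in VM7Luc4E2 cells, grown in charcoal-stripped serum. Cells were exposed to 15-concentration compound series for 22hr, then ONE-Glo luminescence was read.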

[17] = biological target: Thyrotropin receptor (Homo sapiens) (UniProt P16473); assay: qHTS assay to identify small molecule antagonists of the thyroid stimulating hormone receptor (TSHR) signaling pathway (AID 1259385; calls by dose curve; note: % is set by controls: 0 for no effect and ±100 for the full control effect; nearly all actives have a fitted effect of over 20% in size)
Summary of the method: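 Antagonist mode: compound-treated TSHR-expressing HEK293 cells were stimulated with 1.5 ng/mL TSH (final) in presence of Ro20-1724 for 30 min at RT. HTRF cAMP detection after 1 h; each compound tested at 15 concentrations, triplicate.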

[18] = biological target: Estrogen receptor beta (Homo sapiens) (UniProt Q92731); assay: qHTS assay to identify small molecule agonists of the estrogen receptor beta (ER-beta) signaling pathway (AID 1259377; active = well fitted activation curve with a large enough effect in the signal ratio in the repeat runs, not every such curve was filed as active; the % refers to the signal ratio; note: % is set by controls: 0 for no effect and ±100 for the full control effect)
Summary of the method: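 Read-out: beta-lactamase FRET fluorescence. Cell line: ER-beta-UAS-bla HEK293T in 2% charcoal-stripped FBS. Exposure: 16 hr at 37C. Substrate step: 2 h at room temperature.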

[19] = biological target: Androgen receptor (Homo sapiens) (UniProt P10275); assay: qHTS assay to identify small molecule agonists of the androgen receptor (AR) signaling pathway in the presence of an antagonist (AID 1259381; calls by dose curve; note: % is set by controls: 0 for no effect and ±100 for the full control effect; nearly all actives have a fitted effect of over 15% in size)
Summary of the method: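 Agonist-mode confirmation run against 3.0 uM final nilutamide: compounds titrated at 15 concentrations onto MDA-kb2 MMTV-luciferase reporter cells. Luminescence measured with ONE-Glo following 16 hr incubation, 37C, 0% CO2.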

Estrogen receptor (Homo sapiens), sequence (P03372 whole entry, looked up): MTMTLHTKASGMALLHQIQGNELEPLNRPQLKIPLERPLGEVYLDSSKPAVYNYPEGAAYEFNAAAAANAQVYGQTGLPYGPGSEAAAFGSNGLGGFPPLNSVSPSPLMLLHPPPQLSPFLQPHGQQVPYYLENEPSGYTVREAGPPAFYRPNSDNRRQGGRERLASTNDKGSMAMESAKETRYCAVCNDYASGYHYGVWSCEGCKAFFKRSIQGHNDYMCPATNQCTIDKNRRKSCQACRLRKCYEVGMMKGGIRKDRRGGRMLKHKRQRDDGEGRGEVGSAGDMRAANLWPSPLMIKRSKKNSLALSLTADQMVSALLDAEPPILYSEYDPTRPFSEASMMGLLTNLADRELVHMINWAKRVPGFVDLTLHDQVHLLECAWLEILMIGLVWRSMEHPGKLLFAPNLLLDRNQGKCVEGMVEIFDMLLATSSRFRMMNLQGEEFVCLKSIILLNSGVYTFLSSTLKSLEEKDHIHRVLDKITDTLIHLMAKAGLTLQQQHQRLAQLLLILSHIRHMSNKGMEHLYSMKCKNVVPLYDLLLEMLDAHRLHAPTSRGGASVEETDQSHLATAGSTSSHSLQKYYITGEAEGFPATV
Estrogen receptor beta (Homo sapiens), sequence (Q92731 whole entry, looked up): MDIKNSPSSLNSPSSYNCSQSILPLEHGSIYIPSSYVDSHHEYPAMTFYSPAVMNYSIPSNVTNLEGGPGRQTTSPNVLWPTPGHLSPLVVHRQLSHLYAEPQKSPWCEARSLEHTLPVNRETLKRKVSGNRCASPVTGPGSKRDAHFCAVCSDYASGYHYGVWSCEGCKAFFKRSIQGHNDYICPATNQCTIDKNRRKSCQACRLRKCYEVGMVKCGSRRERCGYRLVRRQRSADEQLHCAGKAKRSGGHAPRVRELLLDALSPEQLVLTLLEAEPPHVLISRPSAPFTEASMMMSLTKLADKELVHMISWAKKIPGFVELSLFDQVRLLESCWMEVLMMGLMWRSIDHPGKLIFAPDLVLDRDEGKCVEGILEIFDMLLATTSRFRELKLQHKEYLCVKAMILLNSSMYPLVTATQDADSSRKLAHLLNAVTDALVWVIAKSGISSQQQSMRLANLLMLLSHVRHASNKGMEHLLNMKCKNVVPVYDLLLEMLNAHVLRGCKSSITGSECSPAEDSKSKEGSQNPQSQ
Androgen receptor (Homo sapiens), sequence (P10275 whole entry, looked up): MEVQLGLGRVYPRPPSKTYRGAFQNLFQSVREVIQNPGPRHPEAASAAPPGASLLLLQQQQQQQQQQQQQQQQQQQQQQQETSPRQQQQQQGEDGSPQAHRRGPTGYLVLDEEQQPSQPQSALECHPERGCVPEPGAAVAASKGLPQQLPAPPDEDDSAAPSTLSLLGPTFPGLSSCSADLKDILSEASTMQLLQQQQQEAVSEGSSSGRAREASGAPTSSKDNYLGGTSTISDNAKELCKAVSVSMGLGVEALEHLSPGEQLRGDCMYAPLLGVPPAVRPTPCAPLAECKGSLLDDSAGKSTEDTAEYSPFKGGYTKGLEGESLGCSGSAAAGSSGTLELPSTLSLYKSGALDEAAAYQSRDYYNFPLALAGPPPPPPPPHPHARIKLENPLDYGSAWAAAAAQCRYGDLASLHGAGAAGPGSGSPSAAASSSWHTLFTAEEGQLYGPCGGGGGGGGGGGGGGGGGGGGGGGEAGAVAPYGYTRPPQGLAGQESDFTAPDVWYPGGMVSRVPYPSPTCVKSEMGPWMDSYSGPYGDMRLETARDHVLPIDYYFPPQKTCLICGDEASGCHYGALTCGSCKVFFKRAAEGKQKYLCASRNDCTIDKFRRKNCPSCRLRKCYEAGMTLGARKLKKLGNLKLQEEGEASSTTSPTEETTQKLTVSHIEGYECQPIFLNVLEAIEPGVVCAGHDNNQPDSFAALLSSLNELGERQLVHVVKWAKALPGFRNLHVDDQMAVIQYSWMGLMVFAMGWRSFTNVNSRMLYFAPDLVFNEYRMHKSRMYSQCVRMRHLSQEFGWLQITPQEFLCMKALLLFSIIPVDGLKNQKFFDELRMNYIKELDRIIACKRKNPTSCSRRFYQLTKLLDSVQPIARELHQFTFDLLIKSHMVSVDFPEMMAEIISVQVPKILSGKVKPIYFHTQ
Thyrotropin receptor (Homo sapiens), sequence (P16473 whole entry, looked up): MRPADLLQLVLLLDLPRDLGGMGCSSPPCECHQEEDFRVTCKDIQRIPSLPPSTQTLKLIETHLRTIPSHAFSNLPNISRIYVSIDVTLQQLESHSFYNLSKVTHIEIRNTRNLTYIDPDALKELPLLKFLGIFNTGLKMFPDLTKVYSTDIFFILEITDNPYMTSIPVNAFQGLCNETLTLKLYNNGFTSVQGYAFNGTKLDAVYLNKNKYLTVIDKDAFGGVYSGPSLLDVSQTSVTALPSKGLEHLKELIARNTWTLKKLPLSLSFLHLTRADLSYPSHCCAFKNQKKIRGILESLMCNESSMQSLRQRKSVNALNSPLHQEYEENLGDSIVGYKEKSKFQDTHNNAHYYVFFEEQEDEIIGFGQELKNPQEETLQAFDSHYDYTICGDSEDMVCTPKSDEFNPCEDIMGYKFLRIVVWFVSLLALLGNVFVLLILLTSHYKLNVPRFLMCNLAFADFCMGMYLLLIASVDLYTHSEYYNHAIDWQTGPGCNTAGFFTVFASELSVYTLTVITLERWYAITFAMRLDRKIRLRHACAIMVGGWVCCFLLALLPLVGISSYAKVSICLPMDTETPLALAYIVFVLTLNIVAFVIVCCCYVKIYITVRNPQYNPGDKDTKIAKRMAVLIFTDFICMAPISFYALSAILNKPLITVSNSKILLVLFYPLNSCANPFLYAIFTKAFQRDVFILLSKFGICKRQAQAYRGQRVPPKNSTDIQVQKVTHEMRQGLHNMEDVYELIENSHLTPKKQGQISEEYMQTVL

CCCCCCCCCOC(=O)c1ccc(O)cc1
active: Potency [2] 42.7 µM | Potency [5] 60.3 µM | Potency [9] 53.7 µM | Potency [10] 53.7 µM
inactive: Potency [1] | Potency [3] | Potency [4] | Potency [6] | Potency [7] | Potency [8] | outcome [11]

CCN(CC)CCNC(=O)c1c(C)[nH]c(/C=C2\C(=O)Nc3ccc(F)cc32)c1C
active: Potency [1] 29.8 µM | Potency [5] 5.96 µM | Potency [6] 13.3 µM | Potency [8] 3.35 µM | Potency [12] 33.5 µM | Potency [13] 29.8 µM | Potency [9] 11.9 µM | Potency [10] 11.9 µM
inactive: Potency [3] | Potency [4] | Potency [7]

Nc1c2ccccc2nc2ccccc12
active: Potency [9] 2.14 µM and 3.35 µM
inactive: Potency [1] | Potency [14] | Potency [15] | Potency [3] | Potency [4] | Potency [6] | Potency [7] | Potency [8] | Potency [16] | Potency [17]

Cn1cc(C(=O)[C@@H]2CCc3nc[nH]c3C2)c2ccccc21
inactive: Potency [14] | Potency [15] | Potency [3] | Potency [5] | Potency [7] | Potency [18] | Potency [12] | Potency [13] | Potency [10] | Potency [16] | outcome [11] | Potency [17]
active: Potency [8] 15 µM

CC(=O)N1CCN(c2ccc(OC[C@H]3CO[C@](Cn4ccnc4)(c4ccc(Cl)cc4Cl)O3)cc2)CC1
inactive: Potency [3] | Potency [7] | Potency [16] | outcome [11]
active: Potency [14] 27.3 µM | Potency [5] 54.5 µM | Potency [6] 27.3 µM | Potency [8] 3.06 µM | Potency [12] 21.7 µM | Potency [13] 54.5 µM | Potency [9] 48.6 µM

O=C1c2c(O)ccc(Nc3ccc(CCO)cc3)c2C(=O)c2c([N+](=O)[O-])ccc(O)c21
inactive: Potency [14] | Potency [3] | Potency [7] | Potency [18] | Potency [19] | Potency [10] | Potency [16]
active: Potency [2] 54.5 µM | Potency [6] 48.6 µM | Potency [13] 43.3 µM | Potency [9] 17.2 µM

NC(=O)N1C(=O)C(C(=O)c2cc(Cl)cs2)c2cc(F)c(Cl)cc21 (centres undefined)
inactive: Potency [2] | Potency [3] | Potency [4] | Potency [7] | Potency [19] | Potency [16] | outcome [11] | Potency [17]
active: Potency [5] 27.3 µM | Potency [6] 27.3 µM | Potency [8] 6.86 µM | Potency [12] 17.2 µM | Potency [13] 7.7 µM | Potency [9] 30.6 µM

CC1=C(/C=C/C(C)=C/C=C/C(C)=C/C=O)C(C)(C)CCC1
active: Potency [1] 60.8 µM | Potency [5] 30.5 µM | Potency [6] 60.8 µM | Potency [8] 15.3 µM | Potency [13] 60.8 µM | Potency [9] 24.2 µM | Potency [10] 30.5 µM
inactive: Potency [3] | Potency [7] | outcome [11]

Nc1nc2ccccc2n1Cc1ccc(F)cc1
inactive: Potency [3] | Potency [4] | Potency [5] | Potency [6] | Potency [7] | Potency [10] | Potency [16] | outcome [11] | Potency [17]
active: Potency [2] 7.5 µM | Potency [14] 10.6 µM | Potency [13] 26.6 µM

O=C(OC[C@H]1O[C@@H](OC(=O)c2cc(O)c(O)c(OC(=O)c3cc(O)c(O)c(O)c3)c2)[C@H](OC(=O)c2cc(O)c(O)c(OC(=O)c3cc(O)c(O)c(O)c3)c2)[C@@H](OC(=O)c2cc(O)c(O)c(OC(=O)c3cc(O)c(O)c(O)c3)c2)[C@@H]1OC(=O)c1cc(O)c(O)c(OC(=O)c2cc(O)c(O)c(O)c2)c1)c1cc(O)c(O)c(OC(=O)c2cc(O)c(O)c(O)c2)c1
inactive: Potency [15] | activity change, negative = inhibition [3] 4.81% [at 19 µM] | activity change, negative = cytotoxicity [4] -4.93% [at 19 µM] | activity change [7] -2.95% [at 18.9 µM, hits give high values]
active: Potency [5] 11.7 µM | Potency [6] 6.57 µM | Potency [8] 5.22 µM

CN(C)c1ccc(SC#N)cc1
active: Potency [8] 48.6 µM
inactive: Potency [14] | Potency [3] | Potency [4] | Potency [5] | Potency [7] | Potency [18] | Potency [16] | Potency [17]

CCN(CCC#N)c1ccc(N=Nc2c(Cl)cc([N+](=O)[O-])cc2Cl)cc1
inactive: Potency [14] | Potency [3] | Potency [4] | Potency [5] | Potency [7] | Potency [8] | Potency [16] | Potency [17]
active: Potency [13] 17.2 µM
